Inconclusive results are not listed. Values without a mark were called inactive. Calls of active or inactive are those of the source. Calls follow the shape of the dose curve; as a rule, active = well fitted cell-killing curve with a large enough effect in the repeat runs; inconclusive = weak or mixed curves, or effect the other way; inactive = no such curve, though single readings can be large or run the other way.
Assay: qHTS assay to identify small molecule agonists of the estrogen receptor alpha (ER-alpha) signaling pathway in the presence of an antagonist - cell viability counter screen (AID 1259386); also: nearly all actives have a fitted effect of over 30% in size
Conditions: VM7Luc4E2 viability, CellTiter-Fluor fluorescence, 22 h; series mostly up to 92.4 µM; activity change, negative = cytotoxicity: at the top concentration
Description: National Center for Advancing Translational Sciences [NCATS]
NIH Chemical Genomics Center [NCGC]
U.S. Environmental Protection Agency [EPA]
National Institutes of Environmental Health Sciences [NIEHS]
National Toxicology Program [NTP]
U.S. Food and Drug Administration [FDA]
Estrogen receptor (ER), a member of nuclear hormone receptor plays an important role in development, metabolic homeostasis and reproduction. Two subtypes of ER, ER-alpha and ER-beta, have similar expression patterns with some uniqueness in both types. Endocrine disrupting chemicals (EDCs) and their interactions with steroid hormone receptors like ER causes disruption of normal endocrine function. Therefore, it is important to understand the effect of environmental chemicals in ER signaling pathway. For identifying ER agonists, VM7Luc4E2 cell line has been used in the current assay.
VM7Luc4E2 cell line (provided by Denison MS, University of California) endogenously expresses full-length ER-alpha and is stably transfected with a plasmid containing four estrogen responsive elements (ERE) upstream of a luciferase reporter gene. This current screening for measuring luciferase reporter gene activity using VM7Luc4E2 cells against Tox21 10K library collection is a confirmation study on agonist mode screening in presence of ER-antagonist (ICI-182,780) at 10.0nM final concentration. The cytotoxicity of the compounds was tested in parallel by measuring the cell viability using CellTiter-Fluor assay system (Promega, Madison, WI) in the same wells.
Tox21 Assay Protocol Summary:
VM7Luc4E2 cells were cultured in phenol red free assay medium containing 10% charcoal stripped FBS for 5 days prior to the assay. The cells were dispensed at 4,000 cells in 4uL of assay medium per well into white wall/solid-bottom 1536-well plates (Corning Life Sciences, Corning, NY) using a Multidrop Combi (Thermo Fisher Scientific Inc., Waltham, MA) dispenser. After the assay plates were incubated at 37C and 5% CO2 for 24hr, 1uL of 10.0nM (final concentration) ICI-182,780 or assay buffer was added using two separate tips of Flying Reagent Dispenser (FRD, Aurora Discovery, San Diego, CA). Then 23nL of compounds dissolved in DMSO at 15 concentrations and positive controls or DMSO only was transferred to the assay plates by a Pintool station (Wako, San Diego, CA). The assay plates were incubated at 37C and 5% CO2 for 22hr. After 21hr incubation at 37C, 1uL/well CellTiter-Fluor reagent (Promega Corporation, Madison, WI) was added to each well using FRD and after 1hr incubation at 37C and 5% CO2, the fluorescence signal was measured on ViewLux plate reader (PerkinElmer, Shelton, CT).
% is scaled to controls: 0 for no effect and ±100 for the full control effect.

**Q.** Which “activity change, negative = cytotoxicity” value does the source give for `CCC[N+](CCC)(CCC)CCC` here?
**A.** -0.975%

**Q.** For `CCC1CCC(=O)O1` (stereo not given), which “activity change, negative = cytotoxicity” value is on record?
**A.** 1.93%

**Q.** For `C=CC(=O)NC(C)(C)CC(C)=O`, which “activity change, negative = cytotoxicity” value is on record?
**A.** 1.45%

**Q.** For `Nc1c(Br)cc(Br)c2c1C(=O)c1ccccc1C2=O`, which activity change, negative = cytotoxicity is on record?
**A.** -8.67% [at 19 µM]

**Q.** Which “activity change, negative = cytotoxicity” value does the source give for `FC(Cl)(Cl)C(F)(Cl)Cl` here?
**A.** 3.39%

**Q.** For `CCCCOC(=O)CCC(=O)OCCCC`, which “activity change, negative = cytotoxicity” value is on record?
**A.** 2.24%

**Q.** Which “activity change, negative = cytotoxicity” value does the source give for `CCCCC1C(=O)NC(=O)N(C2CCCCC2)C1=O` (stereo not given) here?
**A.** -0.291% [at 42.5 µM]

**Q.** For `CCC(C)Cl` (stereo not given), which “activity change, negative = cytotoxicity” value is on record?
**A.** 2.2%

**Q.** For `COc1cc(CC(C)N)c(OC)cc1Br` (stereo not given), which “activity change, negative = cytotoxicity” value is on record?
**A.** -7.57%

**Q.** For `CCCCNC(=O)OCC#CI`, which “activity change, negative = cytotoxicity” value is on record?
**A.** -6.94%

**Q.** For `O=C(O)C(O)C(O)C(=O)O` (stereo not given), which “activity change, negative = cytotoxicity” value is on record?
**A.** 0.599%

**Q.** With `C1CS1` as the molecule, how does the “activity change, negative = cytotoxicity” value read?
**A.** 4.7%

**Q.** For `CC1(C)[C@H](C(=O)O[C@H](C#N)c2cccc(Oc3ccccc3)c2)[C@@H]1C=C(Br)Br`, which Potency is on record?
**A.** inactive

**Q.** With `NNCCO` as the molecule, how does the “activity change, negative = cytotoxicity” value read?
**A.** 0.0627%

**Q.** For `O=C(Cl)OCCOCCOC(=O)Cl`, which “activity change, negative = cytotoxicity” value is on record?
**A.** -2.66%

**Q.** For `C=C(Cl)Cl`, which “activity change, negative = cytotoxicity” value is on record?
**A.** 2.83%

**Q.** Which “activity change, negative = cytotoxicity” value does the source give for `O=C(O)c1ccc(=O)[nH]c1` here?
**A.** 0.057% [at 42.5 µM]

**Q.** With `C#C[C@]1(O)CC[C@H]2[C@@H]3CCC4=CC(=O)CCC4=C3C=C[C@@]21CC` as the molecule, how does the “activity change, negative = cytotoxicity” value read?
**A.** -4.66% [at 42.5 µM]

**Q.** With `CN1C(=O)CN=C(c2ccccc2)c2cc([N+](=O)[O-])ccc21` as the molecule, how does the “activity change, negative = cytotoxicity” value read?
**A.** -5.41% [at 42.5 µM]

**Q.** Which “activity change, negative = cytotoxicity” value does the source give for `COc1cc(C[C@@H](C)N)c(OC)cc1Br` here?
**A.** -3.26%

**Q.** For `COc1cc(CC#N)cc(OC)c1OC`, which “activity change, negative = cytotoxicity” value is on record?
**A.** 1.35% [at 42.5 µM]

**Q.** For `N#CC(C#N)=Cc1ccc(O)c(O)c1`, which “activity change, negative = cytotoxicity” value is on record?
**A.** 6.64% [at 42.5 µM]

**Q.** With `Cc1ccc(N)c(C)c1` as the molecule, how does the Potency read?
**A.** inactive

**Q.** For `C[C@]12C=CC3=C4CCC(=O)C=C4CC[C@H]3[C@@H]1CC[C@@H]2O`, which “activity change, negative = cytotoxicity” value is on record?
**A.** 1.15%

**Q.** For `CCC1(C2=NCCN2)Cc2ccccc2O1` (stereo not given), which “activity change, negative = cytotoxicity” value is on record?
**A.** 0.897% [at 42.5 µM]

**Q.** For `CN[C@@H](C)[C@H](O)c1ccccc1`, which “activity change, negative = cytotoxicity” value is on record?
**A.** 1.43% [at 42.5 µM]

**Q.** Which “activity change, negative = cytotoxicity” value does the source give for `CCCCCCCCCCCC[N+](C)(C)CCOc1ccccc1` here?
**A.** -1.53% [at 42.5 µM]

**Q.** For `CCCCCBr`, which “activity change, negative = cytotoxicity” value is on record?
**A.** 5.69%

**Q.** Which “activity change, negative = cytotoxicity” value does the source give for `Cc1ccccc1` here?
**A.** 0.278%

**Q.** For `CCOC(=O)c1cncn1C(C)c1ccccc1` (stereo not given), which “activity change, negative = cytotoxicity” value is on record?
**A.** 0.355% [at 42.5 µM]

**Q.** Which “activity change, negative = cytotoxicity” value does the source give for `C#CC(O)(C=CCl)CC` (stereo not given) here?
**A.** 5.47% [at 42.5 µM]

**Q.** Which “activity change, negative = cytotoxicity” value does the source give for `CCOC(C(=O)OCCN(C)C)(c1ccccc1)c1ccccc1` here?
**A.** -2.32% [at 42.5 µM]

**Q.** For `CCC(=O)O[C@@H]1C=C2CCC3C(CCC4(C)C3CC[C@@H]4OC(=O)CC)C2CC1` (stereo not given in full), which “activity change, negative = cytotoxicity” value is on record?
**A.** 4.24% [at 42.5 µM]

**Q.** Which “activity change, negative = cytotoxicity” value does the source give for `N#CC1(N=NC2(C#N)CCCCC2)CCCCC1` here?
**A.** -8.25%

**Q.** For `c1ccc2c(c1)-c1cccc3cccc-2c13`, which Potency is on record?
**A.** inactive

**Q.** With `OCCCl` as the molecule, how does the “activity change, negative = cytotoxicity” value read?
**A.** 2.72%

**Q.** For `O=C=NC1CCCCC1`, which “activity change, negative = cytotoxicity” value is on record?
**A.** 4.48%

**Q.** Which “activity change, negative = cytotoxicity” value does the source give for `O=C(O)c1cc(I)cc(I)c1I` here?
**A.** 6.92%

**Q.** For `CCCN(CCC)c1c([N+](=O)[O-])cc(C(C)C)cc1[N+](=O)[O-]`, which Potency is on record?
**A.** inactive

**Q.** With `O=C(O)C(Cl)(Cl)Br` as the molecule, how does the “activity change, negative = cytotoxicity” value read?
**A.** 3.36%
